From PubChem BioAssay (EPA / NIEHS)
Values joined by “and” are separate entries in the source; they are usually repeats but may differ in a detail not shown here. Equal values may be shown once. Results filed as inconclusive are left out. Active and inactive are the calls of the source. Rule for the calls: active = hit-call score of the fitted dose curve at least 0.9, where 1 is the maximum; inconclusive = response in the unintended direction; inactive = score below 0.9.

biological target: Androgen Receptor/SRC-1 Co-activator, AR (gene 367) (UniProt P10275); experiment: OT_AR_ARSRC1_0480: Odyssey Thera (OT) 8-hour HEK293T Protein-Complementation Assay for Androgen Receptor/SRC-1 Co-activator (AID 2283354);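 note: hits raise the complementation signal above DMSO so AC50 marks enhancers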
Procedure, shortened: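 Reconstituted split-Venus YFP signal from AR–SRC-1 interaction, read by imaging 8 h post-dose in stable HEK293T lines. The 488 nm nucleus-to-cytoplasm ratio (≥400 cells/image) was fitted upward against DMSO.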

Chain of Androgen Receptor/SRC-1 Co-activator, AR (gene 367) (P10275 whole entry, looked up): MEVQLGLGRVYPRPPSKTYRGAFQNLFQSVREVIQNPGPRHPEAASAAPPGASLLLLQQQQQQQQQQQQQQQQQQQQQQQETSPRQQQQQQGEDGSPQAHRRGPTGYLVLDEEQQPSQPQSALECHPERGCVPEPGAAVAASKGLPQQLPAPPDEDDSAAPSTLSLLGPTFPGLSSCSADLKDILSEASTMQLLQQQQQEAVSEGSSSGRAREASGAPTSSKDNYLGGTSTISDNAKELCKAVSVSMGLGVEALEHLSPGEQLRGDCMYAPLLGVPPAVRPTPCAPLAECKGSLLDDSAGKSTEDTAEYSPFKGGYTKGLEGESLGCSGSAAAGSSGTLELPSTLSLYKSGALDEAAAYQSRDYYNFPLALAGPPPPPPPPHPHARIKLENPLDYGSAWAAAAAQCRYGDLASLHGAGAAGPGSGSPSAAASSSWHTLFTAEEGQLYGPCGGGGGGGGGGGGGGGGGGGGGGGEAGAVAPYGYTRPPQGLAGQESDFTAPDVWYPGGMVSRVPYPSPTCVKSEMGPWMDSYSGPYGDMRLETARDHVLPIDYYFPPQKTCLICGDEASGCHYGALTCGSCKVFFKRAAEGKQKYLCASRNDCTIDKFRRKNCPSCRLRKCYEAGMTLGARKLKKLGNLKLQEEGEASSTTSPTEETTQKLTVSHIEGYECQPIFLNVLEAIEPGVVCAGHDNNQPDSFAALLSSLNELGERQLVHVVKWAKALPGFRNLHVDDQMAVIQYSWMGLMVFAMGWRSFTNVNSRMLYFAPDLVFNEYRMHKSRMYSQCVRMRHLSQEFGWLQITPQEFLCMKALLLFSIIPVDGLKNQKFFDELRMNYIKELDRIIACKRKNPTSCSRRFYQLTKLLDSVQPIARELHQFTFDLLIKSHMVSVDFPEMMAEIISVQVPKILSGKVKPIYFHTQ

Row | Structure (SMILES) | outcome | AC50
1 | CCOC(=O)CC(SP(=S)(OC)OC)C(=O)OCC (stereo not given) | inactive | –
2 | N#Cc1nn(-c2c(Cl)cc(C(F)(F)F)cc2Cl)c(N)c1S(=O)C(F)(F)F (stereo not given) | inactive | –
3 | CS/C(C)=N/OC(=O)N(C)SN(C)C(=O)O/N=C(\C)SC | – | 72.2 µM (active)
4 | CO/C=C(/C(=O)OC)c1ccccc1Oc1cc(Oc2ccccc2C#N)ncn1 | inactive | –
5 | O=C(Nc1ccccc1)Nc1ccnc(Cl)c1 | inactive | –
6 | CN(C)C(=S)SSC(=S)N(C)C | inactive | –
7 | N#Cc1cc(Br)c(O)c(Br)c1 | inactive | –
8 | Cc1cc(Cl)ccc1OCC(=O)O | inactive | –
9 | CCCC1COC(Cn2cncn2)(c2ccc(Cl)cc2Cl)O1 (stereo not given) | inactive | –

biological target: Estrogen receptor (Homo sapiens) + Estrogen receptor beta (Homo sapiens) (UniProt P03372+Q92731); experiment: OT_ER_ERaERb_1440: Odyssey Thera (OT) 24-hour HEK293T Protein-Complementation Assay for Estrogen Receptor-alpha/-beta Homodimer (AID 2283356);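 note: heteromer of ER alpha and ER beta binding domains; hits raise reporter fluorescence and both agonists and antagonists give an increase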
Procedure, shortened: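 Heterodimerisation of ERα (aa 310-547) and ERβ (aa 263-489) ligand binding domains was tracked as fluorescence gain in stably transfected HEK293T cells following 24 h dosing, normalised to DMSO controls.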

Chain of Estrogen receptor (Homo sapiens) + Estrogen receptor beta (Homo sapiens) (P03372 whole entry, looked up, the tested form may be a part): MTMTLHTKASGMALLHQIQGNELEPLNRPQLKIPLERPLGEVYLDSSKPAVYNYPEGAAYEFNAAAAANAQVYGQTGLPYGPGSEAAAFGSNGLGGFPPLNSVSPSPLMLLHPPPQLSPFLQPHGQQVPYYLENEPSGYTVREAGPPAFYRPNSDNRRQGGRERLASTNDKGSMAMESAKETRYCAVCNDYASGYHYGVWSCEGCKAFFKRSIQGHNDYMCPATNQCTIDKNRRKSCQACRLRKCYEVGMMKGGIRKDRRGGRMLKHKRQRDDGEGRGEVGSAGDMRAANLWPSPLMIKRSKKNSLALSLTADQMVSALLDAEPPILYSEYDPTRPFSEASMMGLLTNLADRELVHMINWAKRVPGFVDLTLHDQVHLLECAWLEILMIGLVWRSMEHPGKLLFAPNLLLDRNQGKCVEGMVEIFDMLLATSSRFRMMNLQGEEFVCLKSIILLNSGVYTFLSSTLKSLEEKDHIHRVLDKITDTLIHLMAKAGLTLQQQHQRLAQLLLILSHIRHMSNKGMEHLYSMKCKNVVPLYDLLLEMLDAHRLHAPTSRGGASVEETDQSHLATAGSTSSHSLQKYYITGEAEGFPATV
Chain of Estrogen receptor (Homo sapiens) + Estrogen receptor beta (Homo sapiens) (Q92731 whole entry, looked up, the tested form may be a part): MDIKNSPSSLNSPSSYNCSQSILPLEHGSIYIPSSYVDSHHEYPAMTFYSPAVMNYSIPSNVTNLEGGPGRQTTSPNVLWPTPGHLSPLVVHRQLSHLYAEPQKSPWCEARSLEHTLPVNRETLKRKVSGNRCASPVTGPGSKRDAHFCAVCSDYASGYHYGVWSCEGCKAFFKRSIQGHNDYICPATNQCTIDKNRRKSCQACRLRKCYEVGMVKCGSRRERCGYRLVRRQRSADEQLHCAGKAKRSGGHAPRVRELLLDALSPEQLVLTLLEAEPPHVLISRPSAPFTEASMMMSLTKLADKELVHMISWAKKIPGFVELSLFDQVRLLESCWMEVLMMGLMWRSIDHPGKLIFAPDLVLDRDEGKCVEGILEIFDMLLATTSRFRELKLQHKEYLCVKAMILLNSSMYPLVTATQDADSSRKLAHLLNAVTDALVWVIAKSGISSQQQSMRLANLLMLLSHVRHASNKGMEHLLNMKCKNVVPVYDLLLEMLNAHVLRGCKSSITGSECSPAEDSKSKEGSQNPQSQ

Row | Structure (SMILES) | outcome | AC50
10 | CCOP(=S)(OCC)SCn1c(=O)oc2cc(Cl)ccc21 | inactive | –
11 | N#Cc1nn(-c2c(Cl)cc(C(F)(F)F)cc2Cl)c(N)c1S(=O)C(F)(F)F (stereo not given) | inactive | –
12 | CS/C(C)=N/OC(=O)N(C)SN(C)C(=O)O/N=C(\C)SC | inactive | –
13 | C=CC1(C)OC(=O)N(c2cc(Cl)cc(Cl)c2)C1=O (stereo not given) | inactive | –
14 | CO/C=C(/C(=O)OC)c1ccccc1Oc1cc(Oc2ccccc2C#N)ncn1 | inactive | –
15 | CCCN(CCC)c1c([N+](=O)[O-])cc(S(N)(=O)=O)cc1[N+](=O)[O-] | inactive | –
16 | CN(C)C(=S)SSC(=S)N(C)C | inactive | –
17 | CCNc1nc(Cl)nc(NC(C)C)n1 | inactive | –
18 | CCCCOC(=O)c1ccccc1C(=O)OCCCC | – | 38.4 µM (active) and 33.9 µM (active) and 39.3 µM (active)
19 | CC1COC(Cn2cncn2)(c2ccc(Oc3ccc(Cl)cc3)cc2Cl)O1 (stereo not given) | inactive | –
20 | N#CC(CCc1ccc(Cl)cc1)(Cn1cncn1)c1ccccc1 (stereo not given) | inactive | –
